Source: PubChem (several laboratories)
Hits are enriched below; roughly 2.1% of the tested compounds scored in any of these assays.
PLCb3 inh = inhibitors of human phospholipase C beta3. inhibition, % at 12.2 µM. Q01970. actives 0.18% (n = 370,000). Purified PLC-beta3, fluorogenic substrate, fluorescence. AID 720704;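 further: 0% = median of compound wells on plate and 100% = full blocker control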
Rce1 inhib = yeast Ras-converting enzyme inhibition. Q03530. yeast membranes, quenched prenylated peptide cleavage fluorescence. calls only. actives 0.27% (n = 290,000);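 active means fall in fluorescence gain of 50% or more versus controls, with final raw signal at or below 3038400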;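 further: plate controls were neutral control wells for no effect and wells lacking membranes for full effect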
ADAM17 inh = ADAM17 inhibition, QFRET primary screen; recombinant ADAM17, EDANS/DABCYL FRET peptide cleavage; inhibition, % at 6.95 µM; P78536; actives 0.83% (n = 370,000);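 active means inhibition above the mean of compounds lying between control limits plus 3 SD, set per campaign, cut at about 8.5% in these data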;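 further: 0% = DMSO-only wells as the low control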
PLCg1 inh = PLC-gamma1 (human) inhibition, primary screen; inhibition, % at 12.2 µM; purified PLC-gamma1, fluorogenic substrate, fluorescence; P19174; actives 0.84% (n = 370,000); in the data active means inhibition above about 9.5%
ADAM10 inh = ADAM10 inhibition, QFRET primary screen. inhibition, % at 7 µM. recombinant ADAM10, EDANS/DABCYL FRET peptide cleavage, 3 h. O14672. actives 0.62% (n = 370,000). AID 720582;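 active means inhibition above a per-campaign cutoff equal to the mean of compounds falling between control-based bounds plus 3 SD, cut at about 20% in these data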;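 further: 0% = DMSO wells while the 100% control is not disclosed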
PLCgamma1 ctr = counter-screen for PLC-beta3 inhibitors: inhibitors of human PLC-gamma1. shares compounds with PLCg1 inh. purified PLC-gamma1, fluorogenic substrate, fluorescence. inhibition, % at 12.3 µM. actives 3.1% (n = 3,300). AID 743258; in the data active means inhibition above about 9.5%
PLCbeta3 conf = human PLC-beta3 inhibition, confirmation; AID 743261; inhibition, % at 12.3 µM; purified PLC-beta3, fluorogenic substrate fluorescence; shares compounds with PLCg1 inh; actives 1% (n = 3,300)
An asterisk follows results filed as active; i = inactive; nt = not tested or not shown. Unless noted, no stated cut-off is given here; in the data, active means inhibition above about 11%; inactive means the rest.

SMILES	PLCb3 inh	Rce1 inhib	ADAM17 inh	PLCg1 inh	ADAM10 inh	PLCgamma1 ctr	PLCbeta3 conf
CC(NC(=O)Cn1nc(-c2ccccc2)c2ccccc2c1=O)c1ccccc1 (stereo unspecified)	4.2	i	-0.8	0.9	-2.0	nt	nt
CCOc1ccc(OCC)c(NC(=O)C2CCN(S(=O)(=O)c3cccnc3)CC2)c1	1.5	i	-2.7	1.6	1.6	nt	nt
COc1ccccc1CNC(=O)c1c(N)n(CCCN2CCOCC2)c2nc3ccccc3nc12	i	i	-417.8	i	i	nt	nt
CCOC(=O)C(NC(=O)CC)(Nc1ccccc1)C(F)(F)F (stereo unspecified)	11.3*	i	3.2	13.6*	4.5	-4.7	0.7
O=C(O)CCSc1nnc(COc2ccc([N+](=O)[O-])cc2)n1-c1ccccc1	-3.5	i	5.9	10.8*	3.0	-0.2	2.1
O=c1[nH]cnc2c1ncn2C1OC(CO)CC1F (stereo unspecified)	0.1	nt	-2.7	1.4	-3.9	nt	nt
CCCCOC1(c2ccccc2)OC(=O)c2ccccc21 (stereo unspecified)	2.3	i	-2.7	-0.1	-2.2	nt	nt
Cc1noc(C)c1C(=O)OCC(=O)Nc1ccccc1C(=O)NC(C)c1ccccc1 (stereo unspecified)	-2.3	i	-4.6	-4.5	-1.5	nt	nt
CCC(C)NC(=O)CNC(=S)N(Cc1ccccc1)Cc1cccnc1 (stereo unspecified)	4.3	i	0.9	9.7*	7.0	0.7	1.5
CC1CCc2cc(F)ccc2N1C(=O)CSc1nnc2c3ccccc3n(C)c2n1 (stereo unspecified)	2.0	i	3.7	9.7*	-2.8	-10.3	-2.6
COc1ccc(OCCNS(=O)(=O)c2ccc3oc4ccccc4c3c2)cc1	-0.5	i	-3.1	-59.2	12.4	nt	nt
Cc1ccc(S(=O)(=O)N2CCCCC2CCNC(=O)C(=O)NCc2ccccc2)cc1 (stereo unspecified)	-2.7	i	-1.0	3.7	1.1	nt	nt
COc1ccc(/C=N/Nc2nnc(C)n2N)cc1OC(C)=O	-0.5	i	-0.8	11.4*	8.6	-8.4	-2.2
CSCCNC(=O)Nc1c(-c2c(Cl)cccc2Cl)noc1C	6.4	nt	1.8	12.1*	5.2	-0.7	-1.8
CCOC(=O)/C(=N/Nc1ccc(C)cc1)S(=O)(=O)c1ccc(Cl)cc1	5.8	i	0.3	1.6	9.8	nt	nt
COc1cccc(NC(=O)N(Cc2cc3cc(C)cc(C)c3[nH]c2=O)CC2COCCO2)c1 (stereo unspecified)	9.9	i	4.2	11.3*	5.4	-7.3	-4.0
O=C(c1ccc(Cl)cc1[N+](=O)[O-])N1CCN(c2ccccn2)CC1	11.9*	i	5.1	8.2	4.9	1.5	0.0
O=C(CCNC(=O)c1ccco1)NCCc1ccc(Cl)cc1	-2.4	i	-1.0	-1.0	-10.3	nt	nt
O=C(CCl)c1ccc2c(c1)CCN2C(=O)C1CCCCC1	-18.4	i	-10.3	-6.7	-25.3	nt	nt
CC(C)(C)CCN1CCC[C@H](NC(=O)COc2ccc(F)c(Cl)c2)C1	0.2	nt	-5.3	-0.7	-7.3	nt	nt
CCCCCCCCCC(=O)N/N=C/c1ccc(C)s1	3.5	i	6.6	10.2*	16.4	-8.1	-7.2
CCCCCCC1CC(CSc2ncn[nH]2)OC1=O (stereo unspecified)	-4.9	i	-2.2	-1.8	1.6	nt	nt
Cc1ccccc1CNC(=O)c1ccccc1NS(C)(=O)=O	-46.6	i	-82.6	-41.8	-264.9	nt	nt
CCOc1ccccc1NC(=O)COn1nnc2ccccc21	4.1	i	5.4	11.4*	8.0	-4.3	-6.8
CCOc1c(Cl)cc(CNCC(O)c2ccccc2)cc1OC (stereo unspecified)	2.1	i	2.3	10.6*	3.1	2.4	5.3
SMILES	PLCb3 inh	Rce1 inhib	ADAM17 inh	PLCg1 inh	ADAM10 inh	PLCgamma1 ctr	PLCbeta3 conf
O=C(NCCC(c1ccccc1)c1ccccc1)c1ccc(Br)o1	3.2	i	1.0	1.1	7.0	nt	nt
COCCN(CC(=O)NC1CCCCC1)C(=O)CCCC(=O)Nc1ccccn1	2.4	i	-1.7	-0.4	2.5	nt	nt
CCOC(=O)c1c(S(=O)(=O)N(C)C2CCCCC2)c(C)n(C)c1C	0.6	i	-3.8	9.9*	10.5	-3.6	-0.3
N#CCCN(C(=O)COC(=O)c1ccc(S(=O)(=O)Nc2ccccc2)cc1)c1ccccc1	2.0	i	2.5	1.6	6.6	nt	nt
Cc1cccc(NC(=O)N2CCCC2C(=O)Nc2ccccc2)c1 (stereo unspecified)	6.9	i	1.4	12.7*	4.4	-4.2	-4.0
COc1cc2c(cc1OC)C(c1ccccc1)N(Cc1ccc(S(=O)(=O)NC(=O)c3ccco3)cc1)CC2 (stereo unspecified)	i	nt	-19.3	-470.3	-72.5	nt	nt
O=C(O)CCNC(=O)c1ccc(Br)o1	5.7	i	6.4	12.1*	10.4	-6.2	-3.8
COC(=O)[C@]12C[C@H](CC(=O)N3CCSCC3)C(=O)N(CCC3=CCCCC3)C1=C[C@H](C(C)(C)C)O[C@@H]2C	6.0	nt	1.8	1.3	3.8	nt	nt
CCOC(=O)c1c(NC(=O)C2CCCN(S(=O)(=O)c3ccccc3)C2)sc2c1CCCC2 (stereo unspecified)	2.0	i	-5.3	-0.5	-3.8	nt	nt
CCc1ccc(Nc2nnc(SCC(=O)Nc3cccc(S(=O)(=O)NC4=NCCCCC4)c3)s2)cc1	2.9	i	5.6	9.7*	15.8	-4.3	-4.2
C/C=C(/C)C(=O)O[C@@H]1[C@H](OC(C)=O)c2c(ccc3ccc(=O)oc23)OC1(C)C	-15.5	i	-32.1	-9.5	-122.0	nt	nt
O=C(c1ccc([N+](=O)[O-])cc1Cl)N1CCN(c2ccccn2)CC1	-4.2	nt	-0.6	3.9	-1.1	nt	nt
CCN1C(=O)c2ccccc2S(=O)c2ccc(C(=O)N3CCCCCC3)cc21 (stereo unspecified)	11.1*	i	-0.9	5.6	10.8	-6.5	-4.2
O=C(COC(=O)COc1cccc(C(F)(F)F)c1)NC(=O)NC1CCCCC1	-5.4	i	0.0	1.3	4.8	nt	nt
O=C(Nc1cccnc1)c1ccccc1Oc1ccccc1	10.7*	i	8.4	5.1	7.2	-10.5	-1.0
Cc1ccc(NC(=O)CCC(=O)OCC(=O)c2ccc(Oc3ccc([N+](=O)[O-])cc3)cc2)cc1C	5.0	i	1.8	11.3*	5.9	6.7	5.6
COc1ccc(S(=O)(=O)NCc2ccc(C(=O)NCCN(C)Cc3ccccc3)cc2)cc1	7.0	nt	7.8	9.8*	0.7	-10.1	-2.1
CCCCC(=O)Nc1ccc(C)c(O)c1	11.0*	i	4.0	9.6*	9.2	1.4	2.1
Cc1onc(-c2ccccc2)c1NC(=O)N(CCC#N)Cc1cccs1	-1.5	i	4.3	10.0*	6.5	-6.3	1.3
